From PubChem BioAssay (NCATS)
Inconclusive results are not listed. Values without a mark were called inactive. The source made the active and inactive calls. The call rests on the fitted dose curve; in most records, active means well fitted cell-killing curve with a large enough effect; inconclusive means small, poorly fitted or top-dose-only effect, or effect the other way; inactive means no such curve, though single readings can be large or run the other way.

Test: qHTS of pediatric cancer cell lines to identify multiple opportunities for drug repurposing: Confirmatory screen for OHS-50 cells (AID 1347128);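 further: compound exposure lasted 48 h at 37 degrees C; nearly all actives have a fitted effect of over 55% in size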
Details: OHS-50 osteosarcoma cells viability; series mostly up to 45.9 µM; activity change, negative = cytotoxic: at the top concentration
Excerpt: Drug repurposing or repositioning has been offered as a strategy for drug development in oncology programs. This approach has special potential for childhood cancers and other rare or orphan diseases, where the expected return on new drug development has been a disincentive to pharmaceuticals.
In this project we exploit the poly-pharmacology of drugs to discover new indications via phenotypic screening of a panel of 19 well-characterized cell lines derived from solid tumors seen in children and adolescents. The goal is to identify approved drugs with previously unrecognized anticancer properties that has the potential to reveal new mechanisms and biological processes involved in carcinogenesis or drug resistance. We employed a titration-based paradigm (quantitative high-throughput screening or qHTS), where all compounds were tested at multiple concentrations for their effect on cell viability. Concentration-response curves (CRCs) were derived directly from the primary screen, and both potency and efficacy values were used to identify compounds with robust bioactivity profiles. We screened the NIH Chemical Genomics Center (NCGC) Pharmaceutical Collection (NPC) and Mechanism Interrogation Plate (MIPE) small molecule collections of approved and investigational compounds against these cell lines; and measured metabolically active cells after 48 hours of compound treatment as a proxy for cell viability.
Assay Submitter: Nathalia J. Martinez, National Center for Advancing Translational Sciences, National Institutes of Health, Rockville, MD, USA; email: natalia.martinez@nih.gov
[1] Shen, M et al. Quantitative high-throughput phenotypic screening of pediatric cancer cell lines identifies multiple opportunities for drug repurposing. Oncotarget 2017 Dec 19;9(4):4758-4772. PMID 29435139.
The cells were obtained from University of North Carolina (UNC), Pediatric Preclinical Testing Program (PPT), and Coriell Institute (CI).
qHTS cell viability assay:
Cells were assayed in growth media at a density of 500-1,000 cells/well. Five microliters of cells were dispensed into 1,536-well, white, solid-bottom, TC-treated plates (Greiner Bio One) using a multidrop dispenser and incubated at 37 degrees C, 5% CO2, under a humidified atmosphere for 5 hours. Twenty-three nanoliters of compounds and controls (neutral control DMSO or positive control bortezomib at final concentration of 2.3 µM) were subsequently transferred by Kalypsys pintool. For primary screens, the MIPE collection was tested at 11-point dilutions (final concentrations range from 0.78 nM to 46 µM) and the NPC collection at 8-point dilutions (final concentrations range from 0.59 nM to 46 µM). Compounds tested in follow-up screens were assayed at 11-point dilutions. Cells were incubated for 48 hours, followed by addition of 3 µL of CellTiter-Glo (Promega). After a 15 min incubation at room temperature, samples were analyzed for luminescence intensity using a ViewLux High-throughput CCD imager equipped with clear filters.
On the % scale 0 is the no-effect control and ±100 the full control effect; potency means the concentration at half of the fitted maximal effect.

Row | Structure (SMILES) | activity change, negative = cytotoxic | Potency
1 | CC[C@@H]1[C@@H](C)O[C@@](O)([C@@H](C)[C@H](O)[C@H](C)[C@H]2OC(=O)C=CC=C[C@@H](C)[C@@H]([C@@H](C)[C@@H](O)[C@H](C)[C@@]3(O)C[C@H](O[C@H]4C[C@H](O)[C@H](O)[C@H](C)O4)[C@H](CC)[C@@H](C)O3)OC(=O)C=CC=C[C@@H]2C)C[C@H]1O[C@H]1C[C@H](O)[C@H](O)[C@H](C)O1 | 10.2% | –
2 | O=C1C(I)=CC(=C(c2cc(I)c(O)c(I)c2)c2ccccc2C(=O)O)C=C1I | 5.87% | –
3 | CC=C(C)C(=O)N[C@@H](c1ccccc1)[C@@H](O)C(=O)O[C@H]1C[C@@]2(O)[C@@H](OC(=O)c3ccccc3)[C@@H]3[C@]4(OC(C)=O)CO[C@@H]4C[C@H](O)[C@@]3(C)C(=O)[C@H](OC(C)=O)C(=C1C)C2(C)C | – | 41.4 nM (active)
4 | C[C@H]1CCCC=CC2C[C@H](O)C[C@@H]2[C@H](O)C=CC(=O)O1 (stereo partly drawn) | – | 46.5 nM (active)
5 | O=c1[nH]c2ccc(Cl)cc2c(N[C@@H]2CN3CCC2CC3)c1-c1nc2ccccc2[nH]1 | – | 657 nM (active)
6 | COc1cc2cc(c1Cl)N(C)C(=O)C[C@H](OC(=O)C(C)C)[C@]1(C)O[C@H]1[C@H](C)[C@@H]1C[C@@](O)(NC(=O)O1)[C@H](OC)C=CC=C(C)C2 | – | 11.7 nM (active)
7 | CC(=Cc1csc(C)n1)[C@@H]1C[C@H]2O[C@@H]2CCC[C@H](C)[C@@H](O)[C@@H](C)C(=O)C(C)(C)[C@@H](O)CC(=O)O1 | – | 32.9 nM (active)
8 | CC[C@H]1C=CC=CC[C@@H](C)[C@H](O)[C@@](C)(O)C(=O)[C@@H](C)[C@H](O)[C@@H](C)C(=O)[C@@H](C)[C@H](O)[C@@H](C)C=CC(=O)O[C@@H]2[C@@H](C)[C@H](CC1)O[C@]1(CC[C@H](C)[C@H](C[C@@H](C)O)O1)[C@H]2C | -19% | –
9 | CS(=O)(=O)c1ccc(C(=O)C2C(=O)CCCC2=O)c([N+](=O)[O-])c1 | 7.81% [at 95.5 µM] | –
10 | CC(=Cc1csc(C)n1)[C@@H]1C[C@H]2O[C@]2(C)CCC[C@H](C)[C@@H](O)[C@@H](C)C(=O)C(C)(C)[C@@H](O)CC(=O)O1 | – | 13.1 nM (active)
11 | CCC(=O)OC1CCC2C3CCC4=CC(=O)CC[C@@]4(C)C3CC[C@]12C (stereo partly drawn) | -2.51% | –
12 | CO[C@H]1CCC(O[C@H]2C[C@H]([C@]3(C)CC[C@]4(C[C@H](O)[C@@H](C)[C@@H]([C@@H](C)C=C(C)C(=O)[C@H](C)C[C@H](C)C(=O)O)O4)O3)O[C@]3(O[C@@H]([C@H]4O[C@@](O)(CO)[C@H](C)C[C@H]4C)C[C@H]3C)[C@H]2C)O[C@H]1C (stereo partly drawn) | – | 2610 nM (active)
13 | COc1ccc2c(c1)CN(C)CC2c1ccc(Cl)c(Cl)c1 (stereo not drawn) | – | 23300 nM (active)
14 | CC(C)(O)C=CC(=O)[C@](C)(O)[C@H]1[C@H](O)C[C@]2(C)[C@@H]3CC=C4[C@@H](C=C(O)C(=O)C4(C)C)[C@]3(C)C(=O)C[C@@]12C | – | 1470 nM (active)
15 | CC(C)(C)C(O)C(Oc1ccc(Cl)cc1)n1cncn1 (stereo not drawn) | -1.98% [at 95.5 µM] | –
16 | O=C(Nc1ccncc1)C(=O)c1cn(Cc2ccc(Cl)cc2)c2ccccc12 | – | 928 nM (active)
17 | Cc1c(N)nc([C@H](CC(N)=O)NC[C@@H](N)C(N)=O)nc1C(=O)N[C@H](C(=O)N[C@@H](C)[C@H](O)[C@@H](C)C(=O)N[C@@H](C(=O)NCCc1nc(-c2nc(C(=O)NCCC[S+](C)C)cs2)cs1)[C@@H](C)O)C(O[C@H]1O[C@H](CO)[C@H](O)[C@@H](O)[C@@H]1O[C@H]1O[C@H](CO)[C@@H](O)[C@H](OC(N)=O)[C@H]1O)c1cnc[nH]1 (stereo partly drawn) | 13.4% | –

Row | Structure (SMILES) | activity change, negative = cytotoxic | Potency
18 | Cc1[nH]nc2ccc(-c3cncc(OC[C@@H](N)Cc4c[nH]c5ccccc45)c3)cc12 | – | 2610 nM (active)
19 | C[C@@H]1CC[C@@]2(OC1)O[C@H]1C[C@H]3[C@@H]4CC=C5C[C@@H](O[C@@H]6O[C@H](CO)[C@@H](O[C@@H]7O[C@@H](C)[C@H](O)[C@@H](O)[C@@H]7O)[C@H](O)[C@@H]6O[C@@H]6O[C@@H](C)[C@H](O)[C@@H](O)[C@@H]6O)CC[C@]5(C)[C@@H]4CC[C@]3(C)[C@@H]1[C@H]2C | – | 5220 nM (active)
20 | O=C(O)COc1nc(Cl)c(Cl)cc1Cl | 0.382% [at 95.5 µM] | –
21 | COc1cc([C@@H]2c3cc4c(cc3[C@@H](O)C3COC(=O)C32)OCO4)cc(OC)c1O (stereo partly drawn) | -2.94% | –
22 | O=C(O)CCCOc1ccc(Cl)cc1Cl | -0.586% [at 95.5 µM] | –
23 | C[C@]12Cc3cn[nH]c3C[C@@H]1CC[C@@H]1[C@H]2CC[C@@]2(C)[C@H]1CC[C@]2(C)O | -21.3% | –
24 | CC(C)[C@]12O[C@@H]1[C@@H]1O[C@]13[C@]1(O[C@H]1C[C@@H]1C4=C(CC[C@@]13C)C(=O)OC4)[C@H]2O | – | 104 nM (active)
25 | CC(=O)[O][Hg][c]1ccccc1 | – | 5850 nM (active)
26 | CC1=C(O)C(=O)C=C2C1=CC=C1[C@@]2(C)CC[C@@]2(C)[C@@H]3C[C@](C)(C(=O)O)CC[C@]3(C)CC[C@]12C | – | 2610 nM (active)
27 | Cc1c(C(=O)Nc2cccc(C(F)(F)F)c2)cc(-c2ccccc2)n1CCCN1CCOCC1 | – | 42700 nM (active)
28 | O=C(N[C@H]1CN2CCC1CC2)c1ccc(Cl)cc1 | – | 10400 nM (active)
29 | Cc1ccccc1-n1c(Cn2cnc3c(N)ncnc32)nc2cccc(C)c2c1=O | 0.926% | –
30 | C[C@@H]1O[C@@H](O[C@@H]2C=C3CC[C@@H]4[C@@H](CC[C@]5(C)[C@H](c6ccc(=O)oc6)CC[C@@]45O)[C@@]3(C)CC2)[C@H](O)[C@H](O)[C@H]1O | – | 16.5 nM (active)
31 | Cc1ccccc1-n1c(Cn2ncc3c(N)ncnc32)nc2cccc(C)c2c1=O | – | 23300 nM (active)
32 | CC[C@@]1(O)C(=O)OCc2c1cc1n(c2=O)Cc2cc3ccccc3nc2-1 | – | 147 nM (active)
33 | CC(C)N[C@@H]1CCn2c(=O)[nH]c3cccc(c32)[C@@H]1O | 3.72% | –
